For six compounds, Potency and outcome results are on record in PubChem BioAssay AID2639 (National Center for Advancing Translational Sciences (NCATS), 2010).

Molecules are shown by their SMILES. Activity calls are given as the source filed them. Where a call stands in place of a potency, no number is given. The call rests on the fitted dose curve.

This experiment in a line: Platelet Aggregation Secondary Assay for Inhibitors of Platelet Integrin alphallb-beta3. The note with it: platelet-rich plasma, ADP-induced aggregation, absorbance 563 nm. The text has this:
NIH Molecular Libraries Probe Production Network [MLPCN] NIH Chemical Genomics Center [NCGC] MLPCN Grant: 1 R03 MH083257-01 Assay Provider: Barry Coller, Rockefeller University NCGC Assay Overview: The alphaIIbbeta3 receptor plays a vital role in hemostasis and thrombosis, where receptor deficiency causes the hemorrhagic disorder, Glanzmann thrombasthenia, and uncontrolled receptor activation causes thrombosis and blood vessel occlusion. Small molecule inhibitors of alphaIIbbeta3, tirofiban and eptifibatide, have undesirable side effects thought to arise from conformational changes in alphaIIbbeta3. These changes transiently activate the receptor to cause spontaneous platelet aggregation and thrombus formation. […] This secondary assay measures platelet aggregation (Blue et al., 2008). Platelets are induced to aggregate and aggregation is tracked by the change in absorbance over time. Inhibitors of alphaIIbbeta3 block platelet aggregation and decrease the rate of change in absorbance.
NCGC Assay Protocol Summary: Untreated 96-well polystyrene plates (Nunc, Rochester, NY) were blocked for at least 1 hour with HBMT (138 mM NaCl, 12 mM NaHCO3, 10 mM HEPES, 2.7 mM KCl, 0.4 mM NaH2PO4, 0.1% glucose, 0.35% BSA, pH 7.4). Compounds (33 uL in HBMT) and citrated platelet-rich plasma (67 uL) were added to the wells. After plates equilibrated at 37 C in the plate reader (SpectraMax; Molecular Devices, Sunnyvale, CA) for 10 minutes, aggregation was initiated by adding ADP (5 uM final concentration; Chrono-Log Corp, Havertown, PA). Absorbance (Abs) was measured at 563 nm every 10 seconds with 3 seconds of shaking between determinations for 8 minutes. Reference Blue R, Murcia M, Karan C, Jirouskova M, and Coller BS. Application of high-throughput screening to identify a novel alphaIIb-specific small- molecule inhibitor of alphaIIbbeta3-mediated platelet interaction with fibrinogen. Blood. 2008, 111(3):1248-56
In the case of `CCc1nn2c(=O)cc(N3CCNCC3)nc2s1`, the Potency was 8.4 µM (active).
Turning to `CCc1nn2c(=O)c(C)c(N3CCNCC3)nc2s1`, the call was inactive.
Consider `CCc1nn2c(=O)cc(N3CCN(C)CC3)nc2s1`, for which the result was inactive.
Same read-out and setting: the entry for `O=c1cc(N2CCNCC2)nc2sc(C3CC3)nn12` is “inactive”.
For the compound `CCc1nn2c(=O)c(F)c(N3CCNCC3)nc2s1`, the Potency was 8.3 µM (active).
On to `Cc1nn2c(=O)cc(N3CCNCC3)nc2s1`, for which the call was inactive.
